Screening data: PubChem, National Center for Advancing Translational Sciences (NCATS)
Hits are enriched below; roughly 1.7% of the tested compounds scored in any of these assays.
IkB sig inh: IkB Signaling; ABC-DLBCL IkBa-CBG/CBR dual luciferase ratio, 4 h; response scale: scaled: untreated 0%, proteasome inhibitor 100%; Potency, µM (top dose mostly 57.1 µM); 110,000 compounds, 0.04% hits; active = well fitted curve in the direction sought with a large enough effect in the signal ratio, not every such curve was filed as active; inconclusive = small, poorly fitted or top-dose-only effect, or a change in a side signal; the % refers to the signal ratio;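 also: the direction sought is a rising ratio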
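In this assay, an IκBα–CBG68 fusion accumulates when IKK-driven degradation is blocked; native CBR normalizes for cell number. OCI-Ly3 cells were treated 4 h with compound and doxycycline, then green and red light read after Chroma-Glo addition.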
p53ts 39C tox: qHTS Screen for Compounds that Selectively Target Cancer Cells with p53 Mutations: Cytotoxicity of p53ts Cells at the Nonpermissive Temperature. H1299-p53A138V viability at 39C, ATP luminescence, 24 h. Potency, µM (top dose mostly 46.1 µM), usual class: cytotoxic. 130,000 compounds, 1.5% hits. AID 902, 2007; also: nearly all actives have a fitted effect of over 55% in size
p53ts 32C kill: qHTS Screen for Compounds that Selectively Target Cancer Cells with p53 Mutations: Cytotoxicity of p53ts Cells at the Permissive Temperature; Potency, µM (titrated, usually from 46.1 µM), actives largely listed as cytotoxic; AID 924, 2007; H1299-p53A138V at 32C, ATP luminescence viability, 24 h; 130,000 compounds, 0.93% hits; also: nearly all actives have a fitted effect of over 55% in size
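ATP-content luminescence (ATPlite) read-out after 24 h compound exposure at 32C in H1299-p53A138V cells (600/well). Tested up to 46 uM. Normalized to DMSO (0%) and 100 uM tamoxifen (100% killing); Hill-fit AC50.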
Peg3 imprint: qHTS Assay for Compounds that Induce Erasure of Genomic Imprints; mouse ES Peg3-LacZ reporter, beta-gal luminescence, 40 h; Potency, µM (doses to about 60.7 µM), usual class: activators; 110,000 compounds, 0.02% hits; AID 1948, 2009
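Imprint erasure is scored as LacZ activity from the silenced maternal Peg3 allele in feeder-free female ES cells cultured 40 h with LIF. Luminescence is normalized to in-plate negative controls and fitted to the Hill equation.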
A number is an active result; ! = not confirmed by another sample; [ ] = dose if it differs, or a comment. Unless noted, calls follow the shape of the dose curve; as a rule, active = well fitted curve in the direction sought with a large enough effect; inconclusive = small, poorly fitted or top-dose-only effect, or another doubt; inactive = no such curve, though single readings can be large; an effect the other way counts as inactive or inconclusive.

For CCOc1ccccc1NC(=O)c1nn(C)c2c1CSc1ccccc1-2 the results were IkB sig inh inactive, p53ts 39C tox 16µM, p53ts 32C kill inactive and Peg3 imprint inactive[10.9 µM].
CCCn1c(-c2ccc(F)cc2)nc2c(N3CCN(C)CC3)nc(C)nc21 was read as p53ts 39C tox inactive, p53ts 32C kill inactive and Peg3 imprint inactive.
Screening Cn1ccc2cc(NC(=O)Nc3cccnc3)ccc21 returned IkB sig inh inactive, p53ts 39C tox 16µM, p53ts 32C kill inconclusive and Peg3 imprint inactive.
Screening OC[C@@H]1O[C@@H](n2cnc3c(NCc4ccco4)ncnc32)[C@H](O)[C@H]1O returned IkB sig inh inactive[11.4 µM].
For C=CC(=O)NC(C)C the results were IkB sig inh inactive, p53ts 39C tox inactive, p53ts 32C kill inactive[1.84 µM] and Peg3 imprint inactive.
CN(C)c1ncc2nc(-c3ccc(F)cc3)c(=O)n(CCC#N)c2n1 was read as IkB sig inh inactive[11.4 µM], p53ts 39C tox inactive and p53ts 32C kill inactive.
Screening O=C(Nc1cccnc1)Nc1ccc(F)c(Cl)c1 returned IkB sig inh inactive, p53ts 39C tox inactive, p53ts 32C kill inconclusive and Peg3 imprint inactive.
c1ccc2c[n+](CCCC[n+]3ccc4ccccc4c3)ccc2c1 was read as IkB sig inh inactive[11.4 µM], p53ts 39C tox inactive[9.22 µM], p53ts 32C kill inactive[9.22 µM] and Peg3 imprint inactive[10.9 µM].
`CC(C)(C)c1ccc(S(=O)(=O)/C=C/C#N)cc1` gave Peg3 imprint inactive.
COc1cc(NS(=O)(=O)c2cc(Br)cc3c2N(C(=O)C2CC2)CC3)cc(OC)c1 was read as IkB sig inh inactive, p53ts 39C tox 13µM, p53ts 32C kill 10µM and Peg3 imprint inactive[10.9 µM].
Cc1ccc(C)c(N2CCN(CCCNC(=O)c3cnn(-c4cccc(Cl)c4)c3C3CCN(C(=O)OC(C)(C)C)CC3)CC2)c1 was read as IkB sig inh inconclusive, p53ts 39C tox inconclusive, p53ts 32C kill inconclusive and Peg3 imprint inactive[10.9 µM].
For CC(=O)[C@H]1CC[C@@H]2[C@]1(C)CC=C1[C@@]23C=C[C@]2(C[C@H](O)CC[C@@]12C)[C@H](C(=O)O)[C@@H]3C(=O)O the results were Peg3 imprint inactive[10.9 µM].
For O=C(CC1S/C(=N/N=C/c2cccs2)NC1=O)Nc1ccc(Cl)c(Cl)c1 (configuration not stated) the results were p53ts 39C tox inactive.
For CCCCS(=O)(=O)/C=C\C1C2C=CC(C2)C1S(=O)(=O)CCCC (configuration not stated) the results were IkB sig inh inactive, p53ts 39C tox inactive, p53ts 32C kill inactive and Peg3 imprint inactive.
`CCC(=O)Nc1cccc(-c2nc3ccccc3c(=O)o2)c1` gave IkB sig inh inconclusive, p53ts 39C tox 10µM, p53ts 32C kill 13µM and Peg3 imprint inactive.
COc1cc(-c2noc(CN3CCN(c4ccccc4)CC3)n2)cc(OC)c1OC was read as IkB sig inh inactive, p53ts 39C tox 25µM, p53ts 32C kill inactive and Peg3 imprint inactive[10.9 µM].
For O=C(Nc1ccccc1F)c1ccc2c(Cl)c3c(nc2c1)CCC3 the results were IkB sig inh inconclusive, p53ts 39C tox 1.6µM, p53ts 32C kill 1.3µM and Peg3 imprint inactive[10.9 µM].
For Cc1ccccc1CCNC(=O)c1cc2ccccn2n1 the results were IkB sig inh inconclusive, p53ts 39C tox 10µM, p53ts 32C kill inconclusive and Peg3 imprint inactive[10.9 µM].
Cn1c(-c2ccccc2)cnc1SCc1nc2ccccc2c(=O)[nH]1 was read as IkB sig inh inactive, p53ts 39C tox inconclusive, p53ts 32C kill 13µM and Peg3 imprint inactive.
COc1ccc(-c2nc3ccccc3s2)cc1NC(=O)c1ccc(F)cc1 was read as IkB sig inh inactive, p53ts 39C tox 12.6µM, p53ts 32C kill inactive and Peg3 imprint inactive[10.9 µM].
For CC1CCc2onc(C(=O)N3CCN(c4cccc(Cl)c4)CC3)c2C1 (configuration not stated) the results were IkB sig inh inconclusive, p53ts 39C tox inactive, p53ts 32C kill inactive and Peg3 imprint inactive[10.9 µM].
For CCN(CC)c1ccc2c(C)cc(=O)oc2c1 the results were IkB sig inh inactive, p53ts 39C tox inactive, p53ts 32C kill inactive[1.84 µM] and Peg3 imprint inactive.
For N#CCCS(=O)(=O)c1nnnn1-c1ccccc1 the results were IkB sig inh inconclusive, p53ts 39C tox 20µM, p53ts 32C kill inconclusive and Peg3 imprint inactive.
For COc1cccc(-n2c(SCC(=O)Nc3cccc(Cl)c3)nc3c(oc4ccccc43)c2=O)c1 the results were IkB sig inh inconclusive, p53ts 39C tox inactive, p53ts 32C kill inactive and Peg3 imprint inactive[10.9 µM].
O=C(c1cc2ccc3cccnc3c2[nH]1)N1CCN(c2cccc(Cl)c2)CC1 was read as IkB sig inh inactive, p53ts 39C tox inactive, p53ts 32C kill inactive and Peg3 imprint inactive[10.9 µM].
O=c1c(-c2ccc(O)cc2)coc2cc(O)cc(O)c12 was read as IkB sig inh inconclusive, p53ts 39C tox inconclusive, p53ts 32C kill 10µM! and Peg3 imprint inactive.
Screening COc1cc(/C=C\C(=O)N2CCC=CC2=O)cc(OC)c1OC returned IkB sig inh inconclusive, p53ts 39C tox 6.3µM, p53ts 32C kill 6.3µM and Peg3 imprint inactive.
`O=C1OC2(c3cc(Br)c(O)c(Br)c3Oc3c2cc(Br)c(O)c3Br)c2c(Cl)c(Cl)c(Cl)c(Cl)c21` gave IkB sig inh inactive, p53ts 39C tox inactive, p53ts 32C kill inactive[1.84 µM] and Peg3 imprint inactive.
COc1ccc(-c2nc(-c3ccc(NC(=O)c4ccc(Br)o4)cc3)no2)cc1OC was read as IkB sig inh inactive, p53ts 39C tox 13µM, p53ts 32C kill inconclusive and Peg3 imprint inactive.
`C=CC(=O)CC` gave IkB sig inh inactive, p53ts 39C tox inactive, p53ts 32C kill inactive[1.84 µM] and Peg3 imprint 31.6µM.
For CCn1nnc(NC(=O)c2cccnc2)n1 the results were IkB sig inh inactive, p53ts 39C tox inactive, p53ts 32C kill inactive and Peg3 imprint inactive.
`Cc1ccc2scc(N3CCCCC3C)c(=O)c2c1` (configuration not stated) gave IkB sig inh inactive, p53ts 39C tox 6.3µM, p53ts 32C kill 10µM and Peg3 imprint inactive[10.9 µM].
Screening C=CCN1CCc2c(cc(O)c(O)c2Cl)[C@H](c2ccccc2)C1 returned IkB sig inh inactive, p53ts 39C tox inactive and p53ts 32C kill inactive.
CC(=O)Oc1cc(OC(C)=O)c2c(=O)cc(-c3ccc(OC(C)=O)c(OC(C)=O)c3)oc2c1 was read as IkB sig inh inactive[11.4 µM], p53ts 39C tox inactive, p53ts 32C kill inactive and Peg3 imprint inactive.
For COCCn1c(=O)c(CCc2ccccc2)nc2cnc(N3CCN(C)CC3)nc21 the results were IkB sig inh inactive[11.4 µM], p53ts 39C tox inactive and p53ts 32C kill inactive.
